In the supplement of paper PMC10849652:
Of roughly 7,900 targets only a part is listed; those with a hit were picked by preference. About 0.6% of all pairs of compound and target were hits.

What was measured:
Assay in all cases: log2 fold change, soluble protein after heating vs DMSO (PISA); higher = thermal stabilisation; K562 cells, 10 uM, 30 min; active = over 0.2 and 3.5 SD of the protein, either way, in both replicates (recomputed)
[1] = compound: CC[C@@H]1C(=O)N(C)c2cnc(Nc3ccc(C(=O)NC4CCN(C)CC4)cc3OC)nc2N1C1CCCC1
Summary of the method: (§1)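 Soluble protein was defined as the supernatant after 21,000xg for 90 min. It came from K562 cells at 2×10^6 cells/mL given 10 μM compound for 30 min, heated in aliquots for 3 min across 48°C-58°C, pooled, and extracted in PBS with 0.5% NP-40 at 4°C, and was quantified by TMTpro 16plex LC-MS/MS with equalised channel sums. Thermal stability against control samples, from duplicates, is reported as log2 fold change.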

volasertib = compound: CC[C@@H]1C(=O)N(C)c2cnc(Nc3ccc(C(=O)N[C@H]4CC[C@H](N5CCN(CC6CC6)CC5)CC4)cc3OC)nc2N1C(C)C [volasertib]
Summary of the method: as §1

[2] = compound: CC[C@H](C)N1C=C(C2=C(C=C(C=C21)C3=CN=C(C=C3)N4CCNCC4)C(=O)NCC5=C(C=C(NC5=O)C)C)C
Summary of the method: as §1

epoxomicin = compound: CC[C@H](C)[C@@H](C(=O)N[C@@H]([C@@H](C)O)C(=O)N[C@@H](CC(C)C)C(=O)[C@]1(CO1)C)NC(=O)[C@H]([C@@H](C)CC)N(C)C(=O)C [epoxomicin]
Summary of the method: as §1

[3] = compound: CCn1c(C(=O)N(C2CC2)C2CC2)cc2c3c(ncn3C)c(Nc3cc(C)n(C)n3)nc21
Summary of the method: as §1

[4] = compound: CN(C)CC(=O)Nc1ccc2[nH]c(=O)c3ccccc3c2c1
Summary of the method: as §1

rosiglitazone = compound: CN(CCOC1=CC=C(C=C1)C[C@H]2C(=O)NC(=O)S2)C3=CC=CC=N3 (racemic) [rosiglitazone]
Summary of the method: as §1

[5] = compound: CN1C2=C(C3=C1C(=O)N(N=C3)CC4=CC(=CC=C4)N)SC(=C2)S(=O)C
Summary of the method: as §1

saracatinib = compound: CN1CCN(CCOc2cc(OC3CCOCC3)c3c(Nc4c(Cl)ccc5c4OCO5)ncnc3c2)CC1 [saracatinib]
Summary of the method: as §1

sotrastaurin = compound: CN1CCN(c2nc(C3=C(c4c[nH]c5ccccc45)C(=O)NC3=O)c3ccccc3n2)CC1 [sotrastaurin]
Summary of the method: as §1

alvocidib = compound: CN1CC[C@H](c2c(O)cc(O)c3c(=O)cc(-c4ccccc4Cl)oc23)[C@H](O)C1 [alvocidib]
Summary of the method: as §1

Tubastatin A = compound: CN1CCc2c(c3ccccc3n2Cc2ccc(C(=O)NO)cc2)C1 [Tubastatin A]
Summary of the method: as §1

[6] = compound: CNC(=O)C1=CC=CC=C1NC2=NC(=NC=C2Cl)NC3=C(C=C(C=C3)N4CCOCC4)OC
Summary of the method: as §1

defactinib = compound: CNC(=O)c1ccc(Nc2ncc(C(F)(F)F)c(NCc3nccnc3N(C)S(C)(=O)=O)n2)cc1 [defactinib]
Summary of the method: as §1

rucaparib = compound: CNCc1ccc(-c2[nH]c3cc(F)cc4c3c2CCNC4=O)cc1 [rucaparib]
Summary of the method: as §1

[7] = compound: CNc1nc(-c2ccc3c(N)n[nH]c3c2)cc(N2C[C@@H](C(=O)NC3CCCCC3)CC[C@H]2C)n1
Summary of the method: as §1

encorafenib = compound: COC(=O)N[C@@H](C)CNc1nccc(-c2cn(C(C)C)nc2-c2cc(Cl)cc(NS(C)(=O)=O)c2F)n1 [encorafenib]
Summary of the method: as §1

[8] = compound: COC(=O)[C@H](CCSC)NC(=O)C1=C(C=C(C=C1)NC[C@H](CS)N)C2=CC=CC=C2
Summary of the method: as §1

[9] = compound: CCn1cc(-c2ccnc3[nH]c(-c4cccc(CN(C)C)c4)cc23)c(-c2ccc(NC(=O)N(C)C)cc2)n1
Summary of the method: as §1

[10] = compound: CN1CCC(CNc2ccc3ncc(-c4cccc(OC(F)(F)F)c4)n3n2)CC1
Summary of the method: as §1

Measured: log2 fold change

SLC35A1 (UniProt P78382)
Chain of UniProt P78382 (P78382 whole entry, looked up): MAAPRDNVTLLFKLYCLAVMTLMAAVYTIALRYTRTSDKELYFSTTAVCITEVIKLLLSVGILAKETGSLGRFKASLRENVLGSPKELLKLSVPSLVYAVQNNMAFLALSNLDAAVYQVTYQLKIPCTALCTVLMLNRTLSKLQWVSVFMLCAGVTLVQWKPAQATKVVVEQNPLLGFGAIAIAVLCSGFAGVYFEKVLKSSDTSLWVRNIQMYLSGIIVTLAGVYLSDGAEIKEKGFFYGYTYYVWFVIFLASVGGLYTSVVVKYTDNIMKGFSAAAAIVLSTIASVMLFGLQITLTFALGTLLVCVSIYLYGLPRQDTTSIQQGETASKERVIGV
inactive: [1] 0.148 | volasertib 0.118 | [2] -0.034 | epoxomicin 0.018 | [3] -0.002 | [4] -0.056 | rosiglitazone -0.013 | [5] -0.191 | saracatinib 0.038 | sotrastaurin 0.015 | alvocidib 0.006 | Tubastatin A -0.038 | [6] -0.016 | defactinib -0.198 | rucaparib 0.048 | [7] -0.112 | encorafenib 0.043 | [8] -0.211

TBP (UniProt P20226)
inactive: [1] 0.087 | volasertib 0.073 | [2] 0.095 | epoxomicin -0.332 | [4] -0.227 | rosiglitazone -0.035 | [5] 0.001 | saracatinib 0.316 | alvocidib 0.119 | Tubastatin A -0.014 | defactinib -0.003 | rucaparib 0.088 | [7] -0.158 | encorafenib 0.019 | [8] -0.071

TENT5C (UniProt Q5VWP2)
inactive: [1] -0.073 | volasertib -0.038 | [2] 0.005 | [3] 0.085 | [9] 0.009 | [4] 0.031 | rosiglitazone 0.033 | [5] -0.066 | [10] -0.082 | saracatinib -0.127 | sotrastaurin 0.035 | alvocidib 0.115 | Tubastatin A 0.004 | [6] -0.133 | defactinib 0.071 | rucaparib 0.171 | [7] -0.071 | encorafenib 0.094 | [8] -0.011

SSBP4 (UniProt Q9BWG4)
Chain of UniProt Q9BWG4 (Q9BWG4 whole entry, looked up): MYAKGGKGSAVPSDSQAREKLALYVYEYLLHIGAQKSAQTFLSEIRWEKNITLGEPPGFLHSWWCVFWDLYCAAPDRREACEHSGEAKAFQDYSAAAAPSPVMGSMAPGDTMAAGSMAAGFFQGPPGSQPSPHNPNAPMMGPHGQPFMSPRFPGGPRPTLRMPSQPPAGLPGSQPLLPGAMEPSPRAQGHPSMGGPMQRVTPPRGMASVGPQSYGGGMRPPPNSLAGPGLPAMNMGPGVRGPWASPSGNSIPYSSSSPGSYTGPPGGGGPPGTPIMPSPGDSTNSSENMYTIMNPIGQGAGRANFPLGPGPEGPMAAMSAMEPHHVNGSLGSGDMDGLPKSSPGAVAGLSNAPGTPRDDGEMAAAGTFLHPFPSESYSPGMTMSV
active: saracatinib 0.409
inactive: [1] 0 | volasertib -0.056 | [2] -0.036 | [3] -0.116 | [9] -0.009 | rosiglitazone 0.162 | [5] -0.238 | [10] 0.036 | sotrastaurin 0 | Tubastatin A 0.038 | [6] -0.184 | rucaparib 0.022 | [7] 0.031 | encorafenib -0.18

SLC35F6 (UniProt Q8N357)
Chain of UniProt Q8N357 (Q8N357 whole entry, looked up): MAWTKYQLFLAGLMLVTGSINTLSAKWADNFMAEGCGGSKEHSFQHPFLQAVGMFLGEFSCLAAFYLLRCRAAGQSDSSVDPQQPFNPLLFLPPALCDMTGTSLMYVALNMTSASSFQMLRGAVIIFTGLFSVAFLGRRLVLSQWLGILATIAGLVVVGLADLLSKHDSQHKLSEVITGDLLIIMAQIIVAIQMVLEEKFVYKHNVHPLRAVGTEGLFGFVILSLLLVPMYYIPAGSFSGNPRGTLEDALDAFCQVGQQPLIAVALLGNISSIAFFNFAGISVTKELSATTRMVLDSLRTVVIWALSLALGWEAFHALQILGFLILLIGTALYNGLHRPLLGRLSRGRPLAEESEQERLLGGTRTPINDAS
inactive: [1] -0.099 | volasertib -0.053 | [2] 0.087 | epoxomicin 0.021 | [3] 0.11 | [4] 0.034 | rosiglitazone 0.047 | [5] -0.029 | saracatinib 0.182 | sotrastaurin -0.071 | alvocidib -0.002 | Tubastatin A -0.05 | [6] -0.025 | defactinib -0.043 | rucaparib -0.004 | [7] -0.247 | encorafenib -0.042 | [8] 0.007

SLC38A2 (UniProt Q96QD8)
inactive: [1] 0.035 | volasertib 0.004 | [2] -0.091 | epoxomicin -0.078 | [3] 0.084 | [4] -0.022 | rosiglitazone 0.002 | [5] -0.1 | saracatinib -0.007 | sotrastaurin 0.027 | alvocidib 0 | Tubastatin A -0.043 | [6] 0.004 | defactinib -0.034 | rucaparib -0.044 | [7] -0.188 | encorafenib 0.045 | [8] -0.024

TBC1D20 isoform 3 (UniProt Q96BZ9)
inactive: [1] 0.273 | volasertib -0.153 | [2] 0.07 | epoxomicin 0.068 | [3] -0.111 | [9] 0.028 | [4] 0.04 | rosiglitazone -0.03 | [10] 0.046 | sotrastaurin 0.053 | alvocidib -0.428 | [6] 0.004 | defactinib -0.044 | rucaparib 0.05 | encorafenib 0.074 | [8] -0.068

SYNE2 isoform 2 (UniProt Q8WXH0)
inactive: [1] 0.039 | volasertib -0.025 | [2] -0.145 | [3] -0.181 | [9] -0.274 | [4] -0.044 | rosiglitazone 0.053 | [5] -0.021 | [10] -0.025 | saracatinib -0.121 | sotrastaurin -0.005 | alvocidib 0.156 | Tubastatin A 0.071 | [6] -0.109 | defactinib 0.029 | rucaparib -0.045 | [7] 0.049 | encorafenib -0.107 | [8] -0.006

SLC9A6 isoform 2 (UniProt Q92581)
inactive: [1] 0.047 | volasertib -0.081 | [2] 0.009 | epoxomicin -0.013 | [3] -0.003 | [9] -0.003 | [4] -0.026 | rosiglitazone -0.013 | [5] -0.039 | [10] -0.071 | saracatinib 0.06 | sotrastaurin 0.048 | alvocidib -0.016 | Tubastatin A -0.027 | [6] 0.001 | defactinib -0.027 | rucaparib -0.015 | [7] -0.07 | encorafenib 0.008 | [8] 0.053

TARBP1 (UniProt Q13395)
Chain of UniProt Q13395 (Q13395 whole entry, looked up): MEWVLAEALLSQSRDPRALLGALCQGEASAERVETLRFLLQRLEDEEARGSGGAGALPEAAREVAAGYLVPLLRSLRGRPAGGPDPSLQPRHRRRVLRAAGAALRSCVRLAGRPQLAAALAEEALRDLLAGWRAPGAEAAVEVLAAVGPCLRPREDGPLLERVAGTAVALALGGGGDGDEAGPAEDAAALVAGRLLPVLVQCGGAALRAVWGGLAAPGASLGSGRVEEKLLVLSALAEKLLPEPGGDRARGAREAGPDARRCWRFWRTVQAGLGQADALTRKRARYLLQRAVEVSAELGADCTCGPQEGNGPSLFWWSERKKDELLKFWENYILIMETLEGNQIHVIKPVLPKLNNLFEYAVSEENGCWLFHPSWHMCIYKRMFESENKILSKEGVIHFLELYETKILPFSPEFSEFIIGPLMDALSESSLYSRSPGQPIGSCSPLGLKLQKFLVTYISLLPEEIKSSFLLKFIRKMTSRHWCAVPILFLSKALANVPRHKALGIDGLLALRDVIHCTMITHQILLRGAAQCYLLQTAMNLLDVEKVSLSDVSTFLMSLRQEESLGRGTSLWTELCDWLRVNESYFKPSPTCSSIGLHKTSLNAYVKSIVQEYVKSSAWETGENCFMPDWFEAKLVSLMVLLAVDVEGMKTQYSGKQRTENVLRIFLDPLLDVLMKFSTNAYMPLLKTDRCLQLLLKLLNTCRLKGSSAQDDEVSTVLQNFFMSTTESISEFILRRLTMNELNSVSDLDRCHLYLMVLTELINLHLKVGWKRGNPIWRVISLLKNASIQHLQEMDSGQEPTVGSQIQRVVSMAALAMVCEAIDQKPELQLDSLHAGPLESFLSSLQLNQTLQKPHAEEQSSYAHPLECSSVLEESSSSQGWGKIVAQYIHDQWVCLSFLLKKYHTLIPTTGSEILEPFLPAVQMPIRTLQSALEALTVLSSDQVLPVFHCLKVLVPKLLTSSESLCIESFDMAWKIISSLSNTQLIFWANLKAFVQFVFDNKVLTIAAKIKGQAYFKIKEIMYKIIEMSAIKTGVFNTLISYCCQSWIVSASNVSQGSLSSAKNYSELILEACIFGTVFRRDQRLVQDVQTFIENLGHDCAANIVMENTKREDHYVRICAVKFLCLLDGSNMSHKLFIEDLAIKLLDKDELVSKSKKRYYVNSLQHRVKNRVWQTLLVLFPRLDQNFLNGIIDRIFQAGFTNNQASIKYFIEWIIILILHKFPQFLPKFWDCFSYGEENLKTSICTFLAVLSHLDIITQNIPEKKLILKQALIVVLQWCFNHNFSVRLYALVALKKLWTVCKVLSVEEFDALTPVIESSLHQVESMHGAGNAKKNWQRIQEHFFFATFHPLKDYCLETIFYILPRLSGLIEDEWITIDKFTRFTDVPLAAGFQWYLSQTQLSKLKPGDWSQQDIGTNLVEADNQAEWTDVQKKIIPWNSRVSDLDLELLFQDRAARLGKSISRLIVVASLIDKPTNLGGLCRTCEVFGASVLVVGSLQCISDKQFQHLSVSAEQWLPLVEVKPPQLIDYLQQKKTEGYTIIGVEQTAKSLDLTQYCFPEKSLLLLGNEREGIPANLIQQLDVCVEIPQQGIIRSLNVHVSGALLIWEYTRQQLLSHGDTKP
active: volasertib -0.337
inactive: [1] -0.022 | [2] -0.107 | epoxomicin 0.121 | [3] 0.018 | [9] 0.077 | [4] -0.012 | rosiglitazone 0.013 | [5] 0.001 | [10] -0.027 | saracatinib 0.026 | sotrastaurin -0.036 | alvocidib -0.031 | Tubastatin A -0.033 | [6] 0.021 | defactinib -0.026 | rucaparib 0.042 | [7] -0.027 | encorafenib -0.041 | [8] 0.014

SNX15 (UniProt Q9NRS6)
inactive: [1] 0.177 | volasertib -0.223 | [2] -0.023 | [9] -0.016 | [4] -0.045 | rosiglitazone -0.051 | [5] 0.119 | [10] 0.039 | saracatinib -0.039 | sotrastaurin -0.048 | alvocidib 0.133 | Tubastatin A 0.045 | defactinib -0.177 | rucaparib -0.063 | [7] -0.043 | encorafenib 0.098 | [8] 0.025

SRC isoform 2 (UniProt P12931)
inactive: [1] 0.079 | volasertib -0.03 | [2] 0.108 | epoxomicin -0.16 | [3] -0.101 | [9] -0.066 | [4] -0.032 | rosiglitazone 0.029 | [5] -0.002 | [10] -0.149 | sotrastaurin -0.167 | alvocidib -0.061 | Tubastatin A -0.108 | [6] -0.069 | defactinib -0.077 | rucaparib -0.343 | [7] 0.007 | encorafenib 0.082 | [8] 0.188

SPART (UniProt Q8N0X7)
active: volasertib -0.224
inactive: [1] -0.031 | [2] -0.005 | epoxomicin -0.123 | [3] -0.015 | [9] 0.014 | [4] 0.069 | rosiglitazone 0.04 | [5] -0.035 | [10] -0.052 | saracatinib -0.03 | sotrastaurin -0.011 | alvocidib -0.063 | Tubastatin A -0.05 | [6] 0.001 | defactinib -0.109 | rucaparib -0.02 | [7] -0.032 | encorafenib 0.027 | [8] -0.014

SNRNP40 (UniProt Q96DI7)
Chain of UniProt Q96DI7 (Q96DI7 whole entry, looked up): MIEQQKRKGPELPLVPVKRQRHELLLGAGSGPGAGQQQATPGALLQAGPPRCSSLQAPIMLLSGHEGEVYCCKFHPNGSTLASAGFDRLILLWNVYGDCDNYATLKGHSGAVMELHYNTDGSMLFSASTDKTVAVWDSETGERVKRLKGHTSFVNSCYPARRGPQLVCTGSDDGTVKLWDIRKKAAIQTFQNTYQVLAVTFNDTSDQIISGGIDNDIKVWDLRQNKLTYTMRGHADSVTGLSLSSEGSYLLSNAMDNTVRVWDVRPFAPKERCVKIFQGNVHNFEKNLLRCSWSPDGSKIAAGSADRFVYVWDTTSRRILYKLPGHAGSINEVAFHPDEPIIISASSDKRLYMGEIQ
inactive: [1] 0.067 | volasertib 0.059 | [2] 0.026 | epoxomicin -0.05 | [3] -0.018 | [9] -0.033 | [4] -0.012 | rosiglitazone -0.001 | [5] -0.029 | saracatinib 0.068 | sotrastaurin -0.01 | alvocidib 0.143 | Tubastatin A -0.092 | [6] 0.045 | defactinib 0.128 | rucaparib 0.012 | [7] -0.03 | encorafenib 0.039 | [8] -0.034
active: [10] 0.261

TGFBI (UniProt Q15582)
Chain of UniProt Q15582 (Q15582 whole entry, looked up): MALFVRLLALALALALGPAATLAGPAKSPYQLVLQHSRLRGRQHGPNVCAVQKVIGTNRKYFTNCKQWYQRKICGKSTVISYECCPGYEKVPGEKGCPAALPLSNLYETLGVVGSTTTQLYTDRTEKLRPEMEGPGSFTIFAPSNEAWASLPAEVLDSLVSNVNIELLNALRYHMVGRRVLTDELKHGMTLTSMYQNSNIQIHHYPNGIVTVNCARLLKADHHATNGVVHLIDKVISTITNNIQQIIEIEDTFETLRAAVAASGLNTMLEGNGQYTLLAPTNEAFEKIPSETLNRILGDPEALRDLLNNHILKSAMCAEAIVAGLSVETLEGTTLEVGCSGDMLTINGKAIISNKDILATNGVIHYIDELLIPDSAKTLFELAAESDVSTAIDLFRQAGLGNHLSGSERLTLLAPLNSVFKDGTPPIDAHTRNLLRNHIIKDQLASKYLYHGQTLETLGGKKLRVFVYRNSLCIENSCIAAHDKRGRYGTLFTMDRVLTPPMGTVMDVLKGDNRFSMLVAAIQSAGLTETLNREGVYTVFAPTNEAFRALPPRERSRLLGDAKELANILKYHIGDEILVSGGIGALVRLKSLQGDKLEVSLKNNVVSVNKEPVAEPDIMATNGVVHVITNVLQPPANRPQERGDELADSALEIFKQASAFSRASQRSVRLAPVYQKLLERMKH
inactive: [1] -0.089 | volasertib -0.211 | [2] -0.044 | epoxomicin -0.33 | [3] -0.026 | [9] 0.068 | [4] -0.128 | rosiglitazone 0.118 | [5] 0.171 | [10] -0.142 | saracatinib 0.017 | sotrastaurin 0.171 | alvocidib 0.054 | Tubastatin A -0.005 | [6] -0.014 | defactinib -0.037 | rucaparib -0.06 | [7] -0.113 | encorafenib 0.006 | [8] 0.098

TAOK2 (UniProt Q9UL54)
Chain of UniProt Q9UL54 (Q9UL54 whole entry, looked up): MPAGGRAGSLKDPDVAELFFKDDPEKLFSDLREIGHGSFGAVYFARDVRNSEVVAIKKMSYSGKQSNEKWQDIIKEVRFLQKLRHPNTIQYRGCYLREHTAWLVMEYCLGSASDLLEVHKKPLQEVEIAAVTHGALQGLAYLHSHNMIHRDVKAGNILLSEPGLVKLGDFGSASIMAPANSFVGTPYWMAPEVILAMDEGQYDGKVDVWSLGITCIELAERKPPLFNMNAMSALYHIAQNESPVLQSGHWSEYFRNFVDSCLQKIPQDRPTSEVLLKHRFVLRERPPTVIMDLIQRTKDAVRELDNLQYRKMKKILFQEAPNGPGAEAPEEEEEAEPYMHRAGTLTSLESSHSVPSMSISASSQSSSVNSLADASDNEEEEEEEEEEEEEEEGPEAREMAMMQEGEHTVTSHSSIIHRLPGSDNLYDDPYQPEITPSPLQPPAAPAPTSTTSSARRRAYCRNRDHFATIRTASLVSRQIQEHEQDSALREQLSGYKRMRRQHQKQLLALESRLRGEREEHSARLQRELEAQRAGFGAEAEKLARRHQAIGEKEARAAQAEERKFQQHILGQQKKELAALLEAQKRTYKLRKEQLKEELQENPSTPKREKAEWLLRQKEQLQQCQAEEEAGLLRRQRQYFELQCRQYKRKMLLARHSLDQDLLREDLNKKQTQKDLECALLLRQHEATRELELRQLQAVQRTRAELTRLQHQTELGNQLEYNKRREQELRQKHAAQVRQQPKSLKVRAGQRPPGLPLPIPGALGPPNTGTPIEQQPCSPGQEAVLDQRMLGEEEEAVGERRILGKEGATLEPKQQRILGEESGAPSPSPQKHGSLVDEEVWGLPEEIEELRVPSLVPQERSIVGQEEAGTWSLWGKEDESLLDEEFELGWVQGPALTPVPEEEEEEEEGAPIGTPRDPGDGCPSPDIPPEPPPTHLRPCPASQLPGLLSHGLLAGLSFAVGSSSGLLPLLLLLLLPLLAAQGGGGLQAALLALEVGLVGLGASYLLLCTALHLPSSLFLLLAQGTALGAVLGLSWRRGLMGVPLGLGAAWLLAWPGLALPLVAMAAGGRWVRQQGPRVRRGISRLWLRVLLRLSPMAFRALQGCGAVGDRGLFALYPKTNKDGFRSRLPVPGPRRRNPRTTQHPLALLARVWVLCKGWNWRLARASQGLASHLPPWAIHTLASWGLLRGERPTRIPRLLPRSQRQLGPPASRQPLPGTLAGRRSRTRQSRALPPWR
inactive: [1] 0.024 | volasertib -0.061 | [2] -0.006 | epoxomicin -0.01 | [3] -0.277 | [9] -0.076 | [10] 0.01 | Tubastatin A -0.003 | [6] 0.244 | rucaparib -0.012 | encorafenib -0.028

TACC2 (UniProt O95359)
inactive: [1] -0.013 | volasertib -0.048 | [2] 0.014 | [3] 0.012 | [9] 0.041 | [4] -0.069 | rosiglitazone 0.039 | [5] 0 | [10] -0.044 | saracatinib -0.003 | sotrastaurin 0.115 | alvocidib -0.084 | Tubastatin A -0.041 | [6] 0.075 | defactinib -0.091 | rucaparib -0.045 | [7] -0.105 | encorafenib -0.013 | [8] 0.039

SNRNP27 (UniProt Q8WVK2)
inactive: [1] 0.029 | volasertib 0.014 | [2] -0.08 | epoxomicin 0.01 | [3] 0.051 | [9] 0.038 | [4] 0.005 | rosiglitazone -0.027 | [5] 0.051 | [10] -0.032 | saracatinib -0.071 | sotrastaurin 0.048 | alvocidib 0.062 | Tubastatin A -0.023 | [6] -0.036 | defactinib 0.015 | rucaparib 0.049 | [7] -0.09 | encorafenib -0.061 | [8] 0.097
